Assay results as given in PubChem BioAssay (NCI).
About 83,000 compounds went through this panel and 20% of them were active in at least one assay; those are over-represented in the sample as a whole.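 Single-dose data. Exposure time 48 hours. Values below 10 considered active.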 A number with no mark means an inactive call. Calls of active or inactive are those of the source.

Assays:
Assay in all cases: NCI-60 one-dose screen, 48 h (100 = growth as untreated, 0 = no growth, -100 = all killed)
Details in all cases: 10 µM unless noted
NCI-H23 lung = tested on: NCI-H23 lung
HOP-62 NSCLC = tested on: HOP-62 NSCLC
NCI-H460 lung = tested on: NCI-H460 lung
HOP-92 NSCLC = tested on: HOP-92 NSCLC
NCI-H522 lung = tested on: NCI-H522 lung
A549/ATCC NSCLC = tested on: A549/ATCC NSCLC
786-0 renal = tested on: 786-0 renal
COLO 205 colon = tested on: COLO 205 colon
DU-145 prostate = tested on: DU-145 prostate
K-562 leukemia = tested on: K-562 leukemia
MALME-3M melanoma = tested on: MALME-3M melanoma
MDA-MB-231 breast = tested on: MDA-MB-231 breast
RXF 393 renal = tested on: RXF 393 renal
SF-268 CNS = tested on: SF-268 CNS
SF-295 CNS = tested on: SF-295 CNS
SF-539 CNS = tested on: SF-539 CNS
UACC-257 melanoma = tested on: UACC-257 melanoma
M14 melanoma = tested on: M14 melanoma
NCI-H322M lung = tested on: NCI-H322M lung
NCI-H226 lung = tested on: NCI-H226 lung

Structure (SMILES)	growth (NCI-H23 lung)	growth (HOP-62 NSCLC)	growth (NCI-H460 lung)	growth (HOP-92 NSCLC)	growth (NCI-H522 lung)	growth (A549/ATCC NSCLC)	growth (786-0 renal)	growth (COLO 205 colon)	growth (DU-145 prostate)	growth (K-562 leukemia)	growth (MALME-3M melanoma)	growth (MDA-MB-231 breast)	growth (RXF 393 renal)	growth (SF-268 CNS)	growth (SF-295 CNS)	growth (SF-539 CNS)	growth (UACC-257 melanoma)	growth (M14 melanoma)	growth (NCI-H322M lung)	growth (NCI-H226 lung)
C=C(CBr)[C@@H]1CC[C@]2(C(=O)O)CC[C@]3(C)[C@H](CC[C@@H]4[C@@]5(C)CCC(=O)C(C)(C)[C@@H]5CC[C@]43C)[C@@H]12	85.8%	112%	81.3%	72.3%	46.5%	57.7%	106%	99.9%	86.1%	50.4%	89.4%	81%	85.9%	83.1%	79.2%	99.2%	80.2%	80%	–	–
Nc1ncnc2c1C(c1ccccc1)c1ccc3ccccc3c1O2 (centres undefined)	77.5%	68.5%	103%	45.1%	53.8%	86%	89.7%	92.8%	99.8%	70%	110%	89.1%	104%	84.7%	88%	90.7%	79.7%	95.8%	88%	–
Cc1[nH]c(=O)[nH]c(=O)c1Br	97.9%	104%	105%	102%	111%	98.2%	107%	112%	125%	98.3%	119%	99.3%	115%	95.2%	98.4%	114%	88.1%	107%	120%	–
COc1cc(-c2nccc3[nH]c(-c4ccc5cc[nH]c5c4)nc23)cc(OC)c1OC	26.1%	-19.6% (active)	2.58% (active)	-8.58% (active)	-59.5% (active)	-28.5% (active)	-56% (active)	-71.5% (active)	18.2%	-14.4% (active)	21.7%	-20.3% (active)	18%	19.3%	-59.4% (active)	-19.5% (active)	29.6%	4.35% (active)	45%	–
CCCCNC(=O)Oc1ccc(/C(=C(/C)Cc2ccc(OC)cc2)c2ccc(OCCN(CC)CC)cc2)cc1	97%	91.5%	53.3%	52.6%	85.3%	61.2%	69%	46.8%	91.7%	3.84% (active)	88.1%	88.8%	81.7%	86.2%	86.6%	77.8%	90.7%	52.1%	84.9%	–
C/C(=N\O)c1ccc(Cl)cc1	110%	95.7%	112%	65.3%	105%	97.9%	107%	–	121%	100%	137%	116%	141%	127%	118%	114%	89.5%	114%	123%	–
COc1ccc(C(O)c2cc3c(N)c(C(=O)Nc4cccc(Br)c4)sc3nc2C)cc1 (centres undefined)	21.9%	24.3%	0.823% (active)	24.7%	9.45% (active)	11.2%	15.3%	–	3.17% (active)	9.61% (active)	31.8%	2.61% (active)	28.2%	6.77% (active)	8.77% (active)	-19.9% (active)	45.7%	11.5%	–	3.81% (active)
COc1ccc2cc1Oc1ccc(cc1)C[C@H]1c3c(cc4c(c3Oc3cc5c(cc3OC)CCN(C)[C@@H]5C2)OCO4)CCN1C	75.9%	115%	59.4%	52.6%	-18.8% (active)	47.2%	53.5%	109%	59.6%	-2.72% (active)	-46.1% (active)	-5.97% (active)	-18.7% (active)	36.4%	58.1%	-55.7% (active)	-78.4% (active)	-86.2% (active)	56%	–
